# Test system: RARa:RXR (NR concentration 270 nM, RXRa partner concentration 90 nM)
# Assay: PBM binding z-score (relative to random genomic background probes); higher = stronger binding; sequences stand for … in GC…GCGATTGACAGCGTAGAATGAAGG
# Outline: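 Binding z-scores were set against random background probes. The data came from custom Agilent 4×180K protein-binding microarrays carrying double-stranded probes with 34-nt variable regions, incubated 1 h with ligand-free nuclear receptor dimers. Partner-specific antibodies detected binding, and scanned fluorescence was regression-normalized.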
row,Sequence,PBM binding z-score
1,AATACAGGGCCACTAGGCCAGAGTAGGTACGAAT,-0.268
2,TCTTGTAAATCAGCAGGTTAAGAAAGCTGGCCAA,0.789
3,ACTATTAGTTGACTTAGGGCAACCGTTACGACGC,0.863
4,CAAACTAGGTCCCGAAAGGTCAAAGTCGAATGAC,6.01
5,CGTCCACGGTCAGCAGGTCAGTGAAAGCGACGTG,0.943
6,ATCGAAAGGTCGGAGGTGAGTATACCCACCCGAA,2.79
7,GCTTACGGGTCAAAGGTTATTGCATGAATAGAAT,8.16
8,ATTCGGAGGACAAAGGTCAGAGCTACGCCAGTGA,4.9
9,GGTAGCAGGCCATTTGGGTCACTCAATGACGGGC,0.741
10,GATACAGGGTCAGCTCGAGGCCAGAGTATGGAAA,3.66
11,GCTTGTAGATCAAGGTTAAGATAGACTAAGCTAA,0.825
12,ACTATTAGATGAGACGAGGGCAACCGATAGGTTG,0.634
13,AATACAGGGTCAACGTAGGCCAGAGTACGCACAG,5.45
14,GCATGTAGGTAATACAAGGTGAAAGTCCGATTGT,1.52
15,TCTATTAGTTGACGGGCAACCGACGAGTCCGTTT,0.201
16,GCTTTTAGATCAAGGTTAAGAAAGACTAAGCTAA,1.07
17,TCGAGTAGGTTACCAATGGGGCATTCTGCTTTCT,0.363
18,CCTAGCGGGCCAGGGTCACTCAAGCATTTCGCTT,3.38
19,GCTTGTAGATCAAGGATAAGAAAGACTAAGCTAA,-0.653
20,ATATGTAGGTTAAGGGTCATCCAGGTTGGTTCGC,6.77
21,ACAGACAGGTGAGTGAAGGTAACTCACCTGGACG,0.495
22,CGAACTAGGTCAGAACAGGTCAGTGAAGGATGAT,2.3

# Reference: the supplement of paper PMC6555819
